Source: PubChem (The Scripps Research Institute Molecular Screening Center)
Compounds with a hit are over-represented: about 3.4% of the library has one in this group of screens.
ADAM17 inh = ADAM17 inhibitors, primary screen, biochemical, QFRET. recombinant ADAM17, EDANS/DABCYL FRET peptide cleavage. inhibition, % at 6.95 µM. Disintegrin and metalloproteinase domain-containing protein 17 (Homo sapiens), P78536. hit rate 0.83% among 370,000;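 active = inhibition above the mean of compounds lying between control limits plus 3 SD, set per campaign, cut at about 8.5% in these data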;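 note: 0% = DMSO-only wells as the low control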
Target sequence (P78536 215-824 limits assumed): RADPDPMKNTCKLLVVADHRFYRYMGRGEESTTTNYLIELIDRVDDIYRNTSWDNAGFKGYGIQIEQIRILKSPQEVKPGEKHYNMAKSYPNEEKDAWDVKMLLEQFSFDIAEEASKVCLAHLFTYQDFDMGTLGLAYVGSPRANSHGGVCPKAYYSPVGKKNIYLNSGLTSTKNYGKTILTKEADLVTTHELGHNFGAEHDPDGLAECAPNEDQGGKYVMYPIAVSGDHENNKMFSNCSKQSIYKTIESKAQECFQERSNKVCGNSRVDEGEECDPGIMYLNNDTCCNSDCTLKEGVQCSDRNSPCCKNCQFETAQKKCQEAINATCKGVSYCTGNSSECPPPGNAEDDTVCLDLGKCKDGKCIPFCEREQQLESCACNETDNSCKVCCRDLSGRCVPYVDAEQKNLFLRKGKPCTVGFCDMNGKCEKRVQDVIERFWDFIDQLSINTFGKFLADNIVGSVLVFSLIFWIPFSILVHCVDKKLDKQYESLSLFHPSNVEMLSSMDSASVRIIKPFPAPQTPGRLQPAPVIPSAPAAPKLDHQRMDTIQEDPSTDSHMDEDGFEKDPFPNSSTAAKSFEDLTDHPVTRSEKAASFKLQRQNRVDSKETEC
PLC-beta3 inh = human PLC-beta3 inhibitors, primary screen, biochemical, fluorescence; hit rate 0.18% among 370,000; AID 720704, 2013; 1-phosphatidylinositol 4,5-bisphosphate phosphodiesterase beta-3 (Homo sapiens), Q01970; inhibition, % at 12.2 µM; Purified PLC-beta3, fluorogenic substrate; in the data active = inhibition above about 11%;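 note: 0% = median of compound wells on plate and 100% = full blocker control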
PLC-gamma1 inh = PLC-gamma1 enzyme inhibitors, primary screen, biochemical, fluorescence, purified enzyme; 1-phosphatidylinositol 4,5-bisphosphate phosphodiesterase gamma-1 (Homo sapiens), P19174; inhibition, % at 12.2 µM; hit rate 0.84% among 370,000; fluorogenic substrate; in the data active = inhibition above about 9.5%
sPLA2-III inh = human group III sPLA2 inhibitors, primary screen, biochemical, QFRET, BODIPY PC-A2 liposome substrate. QFRET BODIPY PC-A2 liposome hydrolysis, fluorescence. Group 3 secretory phospholipase A2 (Homo sapiens), Q9NZ20. hit rate 0.56% among 370,000. inhibition, % at 12.2 µM;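 active = inhibition above mean plus 3 SD of compounds lying within the high and low control bounds, cut at about 19% in these data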;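 note: 0% = median of test compound wells and 100% = no enzyme DMSO wells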
ADAM10 inh = human ADAM10 inhibitors, primary screen, biochemical, QFRET, HTS; recombinant ADAM10, EDANS/DABCYL FRET peptide cleavage, 3 h; inhibition, % at 7 µM; hit rate 0.62% among 370,000; Disintegrin and metalloproteinase domain-containing protein 10 (Homo sapiens), O14672; AID 720582, 2013;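 active = inhibition above a per-campaign cutoff equal to the mean of compounds falling between control-based bounds plus 3 SD, cut at about 20% in these data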;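 note: 0% = DMSO wells while the 100% control is not disclosed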
KLK7 zymogen act = proKLK7 zymogen activators, primary screen, biochemical, fluorescence intensity. hit rate 0.9% among 370,000. AID 652039, 2013. activation, % at 7 µM. purified proKLK7, EDANS-DABCYL substrate fluorescence; 100% is mature enzyme control, 0% vehicle. Kallikrein-7 (Homo sapiens), P49862;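 active = activation above the mean of all tested compounds plus 3 SD, computed per campaign excluding outliers beyond control limits, cut at about 13% in these data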
ADAM10 confirm = human ADAM10 inhibitors, confirmation, biochemical, QFRET, triplicate | AID 743208, 2013 | inhibition, % at 6.95 µM | hit rate 1% among 2,100 | ADAM10 QFRET peptide cleavage, EDANS fluorescence | shares compounds with ADAM10 inh;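 active = inhibition above about 20% chosen separately for each screening run, limit read from the data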;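 note: 0% = DMSO wells and 100% = marimastat wells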
ADAM17 ctr = ADAM17 inhibitors, counter-screen for ADAM10 exosite inhibitor project, biochemical, QFRET, high throughput; ADAM17 QFRET peptide cleavage, EDANS fluorescence; AID 743214, 2013; shares compounds with ADAM10 inh; hit rate 0.5% among 2,100; inhibition, % at 6.95 µM;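 active = mean triplicate inhibition above the solvent-only control wells' mean plus 3 SD, cut at about 12% in these data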;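 note: 0% = DMSO wells and 100% = marimastat wells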
ADAM10 counter = ADAM10 inhibitors, counter-screen for ADAM17 exosite inhibitor project, biochemical, FRET, human ADAM10. recombinant ADAM10, EDANS/DABCYL FRET peptide cleavage, 3 h. inhibition, % at 6.95 µM. hit rate 47% among 2,900. shares compounds with ADAM17 inh;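 active = mean inhibition over the triplicate runs exceeds the activity threshold set in the earlier primary screen, cut at about 20% in these data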;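 note: 0% = DMSO wells and 100% = marimastat wells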
ADAM17 confirm = ADAM17 inhibitors, hit retest, confirmation, biochemical, QFRET peptide cleavage; inhibition, % at 6.95 µM; AID 743257, 2014; shares compounds with ADAM17 inh; recombinant ADAM17, EDANS/DABCYL QFRET peptide cleavage; hit rate 65% among 2,900;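 active = mean inhibition across replicates above the hit cutoff set in the primary screen, cut at about 8.5% in these data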;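 note: 0% = DMSO wells and 100% = marimastat wells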
Active calls of the source: *; · = no result shown.

SMILES	ADAM17 inh	PLC-beta3 inh	PLC-gamma1 inh	sPLA2-III inh	ADAM10 inh	KLK7 zymogen act	ADAM10 confirm	ADAM17 ctr	ADAM10 counter	ADAM17 confirm
Cc1nonc1C1CCCN1Cc1cn[nH]c1-c1ccc(-c2ccccc2)cc1 (stereo unspecified)	16.8*	-4.6	4.9	-13.2	33.2*	0.4	7.6	2.6	29.8*	18.9*
COc1cc2c(cc1OC)C(=O)N1[C@H]3c4cc(Cl)ccc4OC[C@@H]3[C@H](c3ccccc3)[C@]1(C)C(=O)N2	11.7*	-7.2	-2.8	-4.2	28.9*	-1.7	15.8	4.9	34.4*	19.2*
O=C(CSc1nnc(-c2ccccc2Cl)o1)N1CCCC1	-1.4	-0.2	2.3	3.0	-4.1	0.2	·	·	·	·
O=C(CCNC(=O)c1ccc([N+](=O)[O-])cc1)Nc1ccc(F)cc1	-1.3	-4.6	-0.5	-1.9	-8.2	0.1	·	·	·	·
Cc1ccc(S(=O)(=O)N(CC(=O)Nc2ccc(Cl)c([N+](=O)[O-])c2)C2CCCCC2)cc1	13.8*	6.8	6.0	-18.8	25.5*	-0.7	9.7	2.4	25.2*	13.9*
NC(=O)c1c(C(F)(F)F)cc(-c2ccccc2)nc1NCCO	-136.5	-287.3	-225.2	-1.6	-437.6	7.0	·	·	·	·
CCOCCCNC(=O)CN(Cc1ccc(Cl)cc1)S(C)(=O)=O	5.8	3.1	1.5	10.0	-5.2	0.2	·	·	·	·
Cc1nn(CCc2nn[nH]n2)c2nc(-c3ccc(Br)cc3)cc(C(F)(F)F)c12	-24.4	-29.4	-21.8	-13.7	-76.6	-2.1	·	·	·	·
Cc1ccc(C(=O)OCc2ccc3c(c2)OCO3)cc1S(=O)(=O)N1CCCCC1	13.0*	-1.4	3.6	-37.2	20.8*	-0.1	4.4	1.4	15.2	9.4*
CN1C(C(=O)Nc2ccc(OC(F)(F)F)cc2)=CC(c2cccs2)=NS1(=O)=O	13.3*	-8.3	1.6	-4.6	25.6*	-0.2	10.4	4.0	22.3*	16.3*
Cc1ccccc1-n1c(SCC(=O)N/N=C/C=C/c2ccccc2[N+](=O)[O-])nc2ccccc2c1=O	10.0*	5.5	5.1	-8.2	22.9*	-0.5	4.7	1.4	17.8	12.4*
CCO[C@@H]1OC(C(=O)Nc2ccccc2)=C[C@H](c2ccc(C(F)(F)F)cc2)[C@H]1CCCO	6.3	7.4	2.9	-6.9	18.2	0.2	·	·	·	·
Cc1nc(-c2ccc(F)cc2)c(CC(=O)N(C)CC(=O)Nc2ccc(Cl)c(C(F)(F)F)c2)s1	18.9*	1.6	6.8	-15.7	31.6*	-0.7	1.4	0.9	25.5*	14.5*
COc1ccc(/C=C/c2c(-c3ccc(OC)cc3)oc3ccc(-c4ccc(OC)cc4)cc23)cc1	-4.0	-6.4	-5.4	1.1	-3.3	-0.3	·	·	·	·
COC(=O)CC1CCc2cc(C)cc(C(=O)CC(C)C)c2O1 (stereo unspecified)	-41.9	-56.2	-40.6	-0.4	-142.1	·	·	·	·	·
CCOC(=O)c1c(C)[nH]c(N=Nc2ccccc2)c1C	6.8	4.2	0.5	-5.7	18.0	-0.2	·	·	·	·
COCC(=O)N(C)c1nnc(-c2ccc([N+](=O)[O-])cc2)s1	-8.1	-2.1	5.0	9.3	-0.2	0.2	·	·	·	·
COc1cccc(-c2nnn(CC(=O)N3CCC(C)CC3)n2)c1	2.3	3.8	9.2	-0.2	4.8	0.0	·	·	·	·
CCN1C(=O)[C@H]2[C@@H](c3ccc(-c4cccc(Cl)c4)cc3)N[C@@](Cc3ccccc3)(C(=O)OC)[C@H]2C1=O	3.0	-0.5	0.4	-6.5	16.0	0.5	·	·	·	·
Cc1ccc2c(Cl)c(C(=O)NCCCN3CCOCC3)sc2c1	-6.0	-3.9	-1.0	3.6	-10.6	-0.3	·	·	·	·
CCCN(CC1CC1)C(=O)c1oc(=O)c2ccccc2c1-c1ccc(C)cc1	-6.5	2.8	3.3	6.0	0.1	-0.4	·	·	·	·
O=S(=O)(NC1c2cccc3cccc(c23)C1N1CCNCC1)c1ccccc1 (stereo unspecified)	-5.6	-3.6	-2.4	-4.7	-0.8	0.7	·	·	·	·
CCOc1ccc(N(CC(=O)Nc2c(C)n(C)n(-c3ccccc3)c2=O)S(=O)(=O)c2ccc(C)c(C)c2)cc1	-4.0	-1.2	2.6	1.6	-4.8	0.7	·	·	·	·
O=C1N[C@@H](Cc2c[nH]c3ccccc23)COC(=O)[C@@H](Cc2ccc(F)cc2)C/C=C\C[C@H]1CC(=O)N(CCO)Cc1ccccc1	9.7*	3.7	6.0	-85.6	24.1*	0.8	4.1	1.8	30.3*	15.3*
O=[N+]([O-])c1cc(C(F)(F)F)ccc1NCCc1c[nH]c2ccc(O)cc12	12.5*	0.2	2.9	-22.6	30.6*	0.2	4.9	1.4	27.3*	13.9*
SMILES	ADAM17 inh	PLC-beta3 inh	PLC-gamma1 inh	sPLA2-III inh	ADAM10 inh	KLK7 zymogen act	ADAM10 confirm	ADAM17 ctr	ADAM10 counter	ADAM17 confirm
CC(C)(C)S(=O)N1Cc2cc(C(=O)NCc3ccc4c(c3)OCO4)nc(-c3cccc(-c4ccccc4)c3)c2[C@@H]1CCO (stereo partly specified)	9.2*	-0.2	-2.4	-21.2	26.0*	-0.6	8.3	2.5	9.7	9.3*
O=C(Oc1ccc(OC(=O)c2ccco2)c(S(=O)(=O)c2ccc(Cl)cc2)c1)c1ccco1	8.8*	3.3	2.3	-29.6	26.4*	-0.5	4.2	1.6	19.7	9.7*
CCOC(=O)c1ccc(NC(=O)CSc2nnc(-c3cc(-c4ccccc4)n[nH]3)n2N)cc1	2.9	-0.2	1.2	4.8	-7.3	-0.1	·	·	·	·
CCCNC(=O)c1onc(CSc2ccc(Cl)cc2)c1C(=O)NCCC(C)C	1.1	-1.5	0.5	-7.1	4.3	0.0	·	·	·	·
FC(F)(F)c1cccc(NC(=S)NNC(=S)NCc2ccccc2)c1	11.6*	2.3	6.1	-17.7	20.2*	1.0	5.8	2.8	31.4*	19.3*
CCOc1ccc(-n2c(SCC(=O)Nc3cccc4ccccc34)nnc2-c2ccco2)cc1	4.0	1.1	0.7	-11.4	4.0	-0.8	·	·	·	·
